Screens as filed in PubChem BioAssay.
aSyn UTR act: Activators working through SNCA 5'UTR binding (MLPCN). alpha-synuclein 5'UTR reporter, activators screen. activity score, % (tested at 7.5 µM), hits read low. 7.1% of 300,000 active. AID 1814; in the data active = activity score below about -60%
* marks the source's active call; other numbers are inactive results. Not all results are given here.

SMILES | aSyn UTR act
COc1ccc(C(=O)N=c2sc3c(C)ccc(OC)c3n2C)cc1OC | -294.8*
COc1ccc(CCC(=O)NCCS(=O)(=O)N2CCN(c3ccccc3OC)CC2)cc1 | -112.5*
C/C(=N\NC(=O)C(C)n1nc(C)c([N+](=O)[O-])c1C)c1ccccc1O (stereo unspecified) | 77.8
O=C(Nc1nc2c(F)cccc2s1)c1ccco1 | -121.0*
CN(C)C(=O)c1cc(C(=O)c2ccc(F)cc2F)c[nH]1 | -72.4*
COc1cccc(NC(=O)c2ccc(NC(=O)C(C)(C)C)cc2)c1 | -188.6*
CN(C)CCCN(C(=O)CCc1ccccc1)c1nc2ccc(Cl)cc2s1 | 109.5
Cc1csc(NC(=O)c2cnccn2)n1 | -104.6*
Clc1cccc(/C=N/N2CCN(Cc3ccccc3)CC2)c1 | -91.3*
COc1cccc(-c2nc(=S)c3c(n2Cc2ccco2)CCCC3)c1 | -88.9*
Cc1cccc(NC(=O)c2cc(=O)c3ccccc3o2)c1 | -66.6*
O=C(CSCc1ccccc1)N1CCN(c2ccccc2)CC1 | -103.2*
CCCOC(=O)c1ccc(NC(=O)/C=C/c2cccs2)cc1 | -209.0*
COc1ccccc1C(=O)NC(=S)N1CCCc2ccccc21 | -167.0*
O=C(O)c1cc(N/N=C/c2ccc(-c3ccccc3)cc2)ccc1Cl | -201.9*
COc1ccc(NC(=O)c2cccc3ccccc23)cc1 | -95.6*
CC(C)c1ccc(/C=C2\SC(=O)N(CC(=O)NC3C=CS(=O)(=O)C3)C2=O)cc1 (stereo unspecified) | -69.0*
CC(C)Sc1nnc(NC(=O)c2ccc3c(c2)OCO3)s1 | -118.1*
COC(=O)c1sc(Nc2ccccc2)nc1C | -156.7*
CCOC(=O)c1ccc(N/C=C2/CCCC(C)C2=O)cc1 (stereo unspecified) | -152.8*
COc1ccc(N=CC2=C(O)c3ccccc3C2=O)c(OC)c1 | 62.5
CC1CCc2nc(NC(=O)Cc3cccs3)sc2C1 (stereo unspecified) | -160.1*
c1ccc(C2Oc3ccccc3C3CC(c4cccs4)=NN32)cc1 (stereo unspecified) | -164.4*
Cc1nnsc1S(=O)c1ccc(F)cc1 (stereo unspecified) | -68.2*
CN(C)S(=O)(=O)c1ccc(C(=O)Nc2ccc3c(c2)CCC3)cc1 | -92.9*
SMILES | aSyn UTR act
CC(=O)Nc1cccc(C(=O)/C=C/c2ccc(F)cc2)c1 | -103.1*
CC(C)(C)C1CCC(OC(=O)CN2CCCCC2)CC1 (stereo unspecified) | -63.3*
Cc1ccc(N/N=C2\CCS(=O)(=O)c3sccc32)cc1 | -89.5*
CC1(C)Nc2ccccc2C(=O)N1c1ccc(Br)cc1 | -84.0*
CC(=O)Nc1ccc(NC(=O)Nc2cccc(Cl)c2)cc1 | -79.2*
CC(C)CNC(=S)NC(=O)c1ccc(F)cc1 | -150.1*
COc1ccccc1OCCCOc1ccc(C)cc1Br | -138.8*
Cc1cccc(N/C=C/c2onc(C)c2[N+](=O)[O-])c1 | -156.1*
COc1ccccc1NC(=O)C/C(C)=N/NC(=O)c1ccccn1 | -102.7*
COC(=O)c1ccc(N=NN2CCOCC2)cc1 | -146.8*
Cc1cc(/C=C(\C#N)C(=O)NC2CCCCCC2)c(C)n1C | -74.0*
CC(=O)N(C)c1ccc(N=Nc2c(C)[nH]n(C(N)=S)c2=O)cc1 | -112.5*
CCNC(=O)COC(=O)c1[nH]c(C)c(C(=O)OC)c1C | -85.4*
Cc1csc(NC(=O)c2ccc[nH]c2=O)n1 | -84.8*
O=C(Nc1ccc(Cl)c(C(F)(F)F)c1)C(=O)N1CCCCC1 | -67.0*
CCCCNC(=O)Nc1nc2ccccc2s1 | -80.8*
Cc1cccc(NC(=S)N2N=CCC2c2ccccc2)c1 (stereo unspecified) | -125.2*
Cc1ccc(C(=O)Nc2cnc3sc(C)nn3c2=O)cc1 | -99.7*
O=C(Nc1ccc(CN2CCOCC2)cc1)c1cccs1 | -145.2*
COc1cccc(NC2SC(=O)N(c3ccccc3)C2=O)c1 (stereo unspecified) | -97.0*
Cc1c(N/N=C(\C#N)C(=O)c2ccc(Cl)cc2)c(=O)n(-c2ccccc2)n1C | 86.3
COc1ccc(-c2nnc(SCC(=O)c3ccc[nH]3)o2)cc1 | -107.1*
CCN(CC)c1ccc(/C=C2\SC(=O)N(C(C)C)C2=O)o1 | -103.0*
CCCOc1ccc(C(=O)NNC(=S)NC(=O)c2ccco2)cc1 | 51.5
Cc1cc(=O)oc2cc(NC(=O)c3cccc(F)c3)ccc12 | -151.9*
SMILES | aSyn UTR act
O=C(Nc1ccc(Br)c(C(F)(F)F)c1)c1ccccc1 | -90.1*
CCc1ccc2nc(NC(=O)CSCc3c(C)noc3C)sc2c1 | -73.3*
Cc1nc2cc3ccccc3cc2c(=O)[nH]1 | -112.3*
O=C(O)c1ccc(-c2noc(-c3ccccc3C(F)(F)F)n2)cc1 | -108.8*
COc1ccc(C(=O)c2c(C(F)(F)F)oc3c2C(=O)c2ccccc2C3=O)cc1OC | 111.2
Cc1cccc(-n2ncc3c(NCc4ccccc4)ncnc32)c1 | -140.4*
O=C(OC(c1ccccc1)c1nccc2ccccc12)c1cccc([N+](=O)[O-])c1 (stereo unspecified) | -78.7*
C/C(=N\Nc1cccc([N+](=O)[O-])c1)c1cc2ccccc2o1 | -165.5*
COc1ccccc1N1C(=O)S/C(=C\c2cc(C)n(C)c2C)C1=O | -127.6*
COc1ccc(NC(=O)CCC(=O)N/N=C/c2ccc([N+](=O)[O-])s2)cc1 | -79.1*
CCCc1cc(C(=O)N/N=C/c2cccn2C)cs1 | -71.8*
Nc1nc(CSc2nc3ccccc3[nH]2)cs1 | -76.3*
O=c1c2ccccc2[nH]c(=S)n1CCc1ccccc1 | -122.7*
O=C(NC(=S)Nc1ccc(F)cc1)C1CCCCC1 | -62.5*
COc1ccccc1-c1nnc(NC(C)=O)s1 | -90.6*
CSc1ccc(C2C(C(=O)c3ccco3)=C(O)C(=O)N2c2nnc(SC)s2)cc1 (stereo unspecified) | -62.0*
Cc1ccc(C(=O)Nc2ccc(C(F)(F)F)n(C)c2=O)cc1 | -144.6*
COc1ccc(/C=N/Nc2ccccn2)cc1OC | -114.5*
COC1=C(Nc2ccc(OC)cc2)C(=O)c2ccccc2C1=O | -161.5*
CCOC(=O)c1c(SCC(=O)Nc2nccs2)nc(C)c(C)c1C | -67.7*
Nc1c(C(=O)c2ccccc2)sc2nsc(SCCN3CCOCC3)c12 | -157.1*
COc1ccc(CNC(=O)CSCc2ccccc2Cl)cc1 | -61.7*
Nc1nnnn1/N=C/C(Br)=C/c1ccccc1 | -250.6*
CCc1ccc(OCC(=O)O/N=C(\N)c2cccnc2)cc1 | -82.7*
COc1ccccc1/C=C/C=N/Nc1cccc(C(=O)O)c1 | -119.1*
SMILES | aSyn UTR act
O=C1C=C(c2ccc3[nH]ccc3c2)CCC1 | -150.7*
Cc1sc2ncnc(NCC(O)c3ccccc3)c2c1C (stereo unspecified) | -103.9*
O=C(COc1ccc2ccccc2c1Br)Nc1ncn[nH]1 | -67.9*
Cc1ccccc1-n1nc(C)c2c(C(=O)NN)cc(-c3ccncc3)nc21 | 56.5
CC(/C=C/c1ccc(OCc2ccccc2)cc1)=N\O | -132.8*
O=C(NCCc1ccccc1)c1cnc2n(c1=O)CCS2 | -79.5*
COc1ccc(-c2cc(=O)c3cc(C)ccc3[nH]2)cc1 | -63.2*
c1ccc(CCc2nc(-c3ccccc3)no2)cc1 | -192.0*
Cc1ccc(NC(=S)NC2CCCC2)cc1C | -127.9*
CC(C)Nc1ccc(Nc2ccnc3cc4ccccc4cc23)cc1 | 98.7
